Rows were chosen to be rich in hits. Some 6.8% of all compounds tested hit in one or more screens of this group.
C diff growth = C. difficile growth inhibition; growth activity, negative = inhibition, % at 16 µg/mL (by protocol); AID 1259249; 86,000 compounds, 0.25% hits; Clostridium difficile clinical isolate growth, OD600, 24 h; hits give low values;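 active means mean growth activity at or below -80% and every replicate also at or below -80%; inconclusive means mean at or below -80% but some replicate above -80%; inactive means mean growth activity above -80%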;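 further: 0% = DMSO wells and -100% = levofloxacin 16 µg/mL wells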
Pf Dd2 inh = blocks growth of Plasmodium falciparum Dd2 parasites; 94,000 compounds, 2.3% hits; AID 1159554; activity change, % at 10 µM; P. falciparum Dd2 growth, SYBR Green, 72 h; hits give low values; in the data active means activity change below about -80%; inconclusive means no clear call, values can overlap the other calls
T cruzi growth-1 = T. cruzi proliferation inhibition; AID 624255; 77,000 compounds, 5.9% hits; T. cruzi beta-gal in NIH3T3, GalScreen luminescence, 90 h; inhibition, % at 8.34 µM;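 active means mean inhibition above about 93%, with at least 55% of replicates each passing it, limit read from the data, passing the limit was not always enough; inconclusive means only one of those two conditions holds; inactive means neither condition holds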
T cruzi growth-2 = Trypanosoma cruzi proliferation inhibition | shares compounds with T cruzi growth-1 | T. cruzi beta-gal in NIH3T3, GalScreen luminescence, 90 h | inhibition, % at 8.35 µM | 5,600 compounds, 72% hits | AID 651739;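 active means mean replicate inhibition above about 95% and at least 55% of replicates individually reaching it, limit read from the data; inconclusive means only one of the two criteria is met; inactive means neither criterion is met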
T cruzi growth-3 = Trypanosoma cruzi proliferation inhibition | shares compounds with T cruzi growth-1 | T. cruzi beta-gal in NIH3T3, GalScreen luminescence, 90 h | inhibition, % at 2.09 µM | 5,600 compounds, 21% hits;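 active means mean inhibition above about 95%, with at least 55% of replicates also reaching it, limit read from the data; inconclusive means meets just one of the two conditions; inactive means meets neither condition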;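 further: plate controls were neutral control median for no effect and positive control median for full effect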
3T3 cytotox = kills mouse NIH/3T3 fibroblasts | 5,600 compounds, 14% hits | cytotoxicity (signal decrease), % at 8.35 µM | shares compounds with T cruzi growth-1 | NIH/3T3 viability, CellTiter-Glo ATP luminescence, 90 h;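 active means mean signal decrease across replicates above about 35% based on untreated-well scatter, with enough replicates individually passing, limit read from the data; inconclusive means no rule stated though some were filed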;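 further: 0% = median of neutral control wells and 100% = median of positive control wells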
NIH3T3 tox 2 = NIH/3T3 (mouse) viability loss; shares compounds with T cruzi growth-1; NIH/3T3 viability, CellTiter-Glo ATP luminescence, 90 h; inhibition, % at 24.9 µM; 5,600 compounds, 56% hits;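 active means mean loss of cell viability signal at or above a set limit, and enough replicates individually reaching it; inconclusive means meets only the mean limit or only the replicate share; inactive means meets neither condition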;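 further: 0% = median of neutral control wells and 100% = median of positive control wells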
* hit, by the source's call; u = inconclusive; x = not tested or not shown; + = active, no number; ! = repeats disagree.

SMILES | C diff growth | Pf Dd2 inh | T cruzi growth-1 | T cruzi growth-2 | T cruzi growth-3 | 3T3 cytotox | NIH3T3 tox 2
C[C@H]1CN([C@@H](C)CO)C(=O)Cc2cc(NS(=O)(=O)c3ccccc3)ccc2O[C@@H]1CN(C)S(=O)(=O)c1ccc(F)cc1 | -6.6 | 16.2 | -5.4 | x | x | x | x
Cc1noc(C)c1S(=O)(=O)N(C)C[C@@H]1OCc2ccccc2-c2c(n(C)c3ccccc23)C(=O)N([C@@H](C)CO)C[C@@H]1C | 2.1 | -44.3 | 7.9 | x | x | x | x
COc1cccc(-c2ccc3c(c2)[C@@H]2[C@@H](CCN2S(=O)(=O)c2ccccc2F)[C@@H](CO)N3)c1 | 22.0 | 10.6 | u | 97.8* | 105.2* | 27.9 | 100.9*
C[C@@H]1CN([C@H](C)CO)C(=O)CCCn2cc(nn2)CO[C@@H]1CN(C)S(=O)(=O)c1ccccc1C#N | -3.3 | 42.9 | x | x | x | x | x
O=S(=O)(c1cccc(F)c1)N1CC[C@@H]2[C@@H](CO)Nc3ccc(C#Cc4ccccc4F)cc3[C@@H]21 | 1.3 | -42.0 | u | 103.7* | 112.4* | 3.2 | 7.0
C[C@H](CO)N1C[C@H](C)[C@H](CN(C)S(=O)(=O)c2ccc(F)cc2)OCCCC[C@H](C)Oc2ccc(NC(=O)NC3CCCCC3)cc2C1=O | 10.4 | -30.2 | 88.1 | x | x | x | x
COc1ccc(S(=O)(=O)N(C)C[C@H]2OCCCC[C@@H](C)Oc3ccc(NC(=O)C4CCCCC4)cc3C(=O)N([C@@H](C)CO)C[C@H]2C)cc1 | -11.3 | -59.3 | 57.1 | x | x | x | x
Cc1ccc(-c2cnc3c(c2)C(=O)N([C@H](C)CO)C[C@@H](C)[C@@H](CN(C)Cc2ccccc2F)O3)cc1 | -0.4 | -5.8 | 70.7 | x | x | x | x
O=C(N[C@@H]1CC[C@@H](CCNS(=O)(=O)c2ccc(F)cc2)O[C@@H]1CO)c1cnccn1 | -3.0 | 14.7 | -24.9 | x | x | x | x
C[C@@H]1CN([C@@H](C)CO)C(=O)c2cc(/C=C/c3ccccc3)cnc2O[C@H]1CN(C)C(=O)Nc1ccccc1F | -11.3 | -51.5 | 126.3* | 108.0* | 105.1* | -3.1 | 17.1
Cc1cc(C(=O)Nc2cccc3c2O[C@@H](CN(C)S(C)(=O)=O)[C@@H](C)CN([C@@H](C)CO)C3=O)n(C)n1 | 8.3 | -8.8 | 61.4 | x | x | x | x
Cc1ccccc1S(=O)(=O)N(C)C[C@@H]1OCc2ccccc2-c2ccccc2C(=O)N([C@H](C)CO)C[C@@H]1C | 5.7 | -38.7 | u | 82.8 | 15.6 | -8.9 | 16.4
Cc1noc(C)c1S(=O)(=O)N(C)C[C@H]1OCCCC[C@@H](C)Oc2ccc(NC(=O)Nc3cccc4ccccc34)cc2C(=O)N([C@@H](C)CO)C[C@H]1C | 0.5 | -73.1 | 113.4* | 101.8* | 59.5 | -5.8 | -35.0
CCCC#Cc1ccc2c(c1)O[C@H](CN(C)S(=O)(=O)c1cccc(F)c1)[C@@H](C)CN([C@@H](C)CO)S2(=O)=O | 8.6 | -35.5 | 114.4* | 100.4* | 117.4* | 0.4 | 104.1*
COCC#Cc1ccc([C@H]2[C@H](CO)N3CCCCN(Cc4cncnc4)C[C@@H]23)cc1 | -4.1 | 14.8 | 114.6* | 98.4* | 48.1 | -11.2 | -8.7
CCN1[C@H](C(=O)OC)[C@@H](CO)[C@@H]2Cn3c(ccc(-c4cncnc4)c3=O)[C@@H]21 | -0.9 | -5.0 | 4.4 | x | x | x | x
COc1ccc(S(=O)(=O)Nc2ccc3c(c2)C(=O)N([C@@H](C)CO)C[C@@H](C)[C@@H](CN(C)S(=O)(=O)c2ccc(F)cc2)O3)cc1 | 0.3 | 12.7 | 29.5 | x | x | x | x
C[C@@H]1CCCCO[C@@H](CN(C)S(=O)(=O)c2ccc(F)cc2)[C@H](C)CN([C@H](C)CO)C(=O)c2cc(NS(=O)(=O)c3ccc(F)cc3)ccc2O1 | -1.4 | -47.7 | 86.2 | x | x | x | x
COc1ccc(S(=O)(=O)Nc2ccc3c(c2)C(=O)N([C@@H](C)CO)C[C@@H](C)[C@H](CN(C)S(=O)(=O)c2ccc(F)cc2)OCCCC[C@@H](C)O3)cc1 | 2.9 | -12.4 | 107.6* | 114.1* | 64.8 | 10.8 | 22.9
Cc1ccc(S(=O)(=O)N(C)C[C@@H]2Oc3cc(-c4cccc(F)c4)ccc3S(=O)(=O)N([C@@H](C)CO)C[C@@H]2C)cc1 | 11.3 | -51.0 | 121.2* | 100.5* | u | -3.7 | 36.7*
COc1ccccc1CN(C)C[C@@H]1OCc2ccccc2-c2c(n(C)c3ccccc23)C(=O)N([C@H](C)CO)C[C@@H]1C | 67.5 | -1.5 | x | x | x | x | x
Cc1cccc(-c2ccc([C@H]3[C@@H](CO)N4CCCCN(Cc5cccnc5)C[C@@H]34)cc2)c1 | 1.2 | -9.1 | 120.5* | u | 74.0 | 22.0 | 102.9*
C[C@@H]1CN([C@H](C)CO)C(=O)c2cccc(N(C)C)c2O[C@H]1CN(C)Cc1ccc(C(=O)O)cc1 | -2.0 | 27.7 | 12.9 | x | x | x | x
C[C@@H]1CN([C@H](C)CO)S(=O)(=O)c2ccc(C3=CCCC3)cc2O[C@@H]1CN(C)C(=O)c1ccc(F)cc1 | 10.8 | -20.7 | x | x | x | x | x
CC(C)C(=O)Nc1ccc2c(c1)C(=O)N(C)[C@H]1CC[C@H](CC(=O)N[C@H](C)c3ccccc3)O[C@H]1CO2 | -2.5 | 11.3 | -27.4 | x | x | x | x
SMILES | C diff growth | Pf Dd2 inh | T cruzi growth-1 | T cruzi growth-2 | T cruzi growth-3 | 3T3 cytotox | NIH3T3 tox 2
C[C@@H]1CN([C@H](C)CO)C(=O)c2cc(C#Cc3cccc(F)c3)cnc2O[C@@H]1CN(C)CC1CC1 | x | -69.7 | 21.1 | x | x | x | x
O=C(C[C@@H]1C[C@@H]2c3cc(NS(=O)(=O)c4ccccc4)ccc3O[C@@H]2[C@@H](CO)O1)N1CCOCC1 | -9.5 | 4.3 | 7.5 | x | x | x | x
O=C(c1cccc(F)c1)N1CCCCN2[C@H](CO)[C@H](c3ccc(-c4ccncc4)cc3)[C@@H]2C1 | -0.9 | -40.7 | 110.4* | 113.1* | 82.0 | -12.2 | 0.1
C[C@@H]1CCCCO[C@H](CN(C)Cc2ccc(C(F)(F)F)cc2)[C@H](C)CN([C@@H](C)CO)C(=O)c2cc(NC(=O)c3ccncc3)ccc2O1 | -3.8 | -20.9 | 90.1 | x | x | x | x
COc1ccc(S(=O)(=O)N(C)C[C@H]2Oc3cc(C#CC4CCCC4)ccc3S(=O)(=O)N([C@@H](C)CO)C[C@@H]2C)cc1 | 6.4 | u | 40.1 | x | x | x | x
Cc1ccc(S(=O)(=O)N[C@H]2C=C[C@H](CC(=O)NCCc3ccncc3)O[C@@H]2CO)cc1 | -2.4 | -6.3 | 30.8 | x | x | x | x
C/C=C/c1cnc2c(c1)C(=O)N([C@@H](C)CO)C[C@H](C)[C@@H](CN(C)C(=O)Nc1ccccc1F)O2 | 0.5 | -12.1 | 0.3 | x | x | x | x
C[C@H](CO)N1C[C@H](C)[C@@H](CN(C)C(=O)Cc2ccccn2)Oc2ncc(-c3ccc(F)cc3)cc2C1=O | -8.7 | -11.8 | x | x | x | x | x
Cc1ccccc1S(=O)(=O)N1CCCCN2[C@@H](CO)[C@H](c3ccc(-c4cccc(F)c4)cc3)[C@@H]2C1 | 47.3 | -9.1 | 105.9* | 88.4 | 103.5* | 55.9* | 102.9*
Cc1ccc(S(=O)(=O)N(C)C[C@H]2Oc3ccc(NC(=O)NC4CCCCC4)cc3C(=O)N([C@@H](C)CO)C[C@@H]2C)cc1 | 0.5 | 11.4 | -12.9 | x | x | x | x
Cc1ccc(S(=O)(=O)NCC[C@@H]2CC[C@@H](NC(=O)CC3CC3)[C@@H](CO)O2)cc1 | x | 4.2 | -1.9 | x | x | x | x
CCCC#Cc1ccc2c(c1)O[C@H](CN(C)S(C)(=O)=O)[C@@H](C)CN([C@@H](C)CO)S2(=O)=O | 2.9 | -7.0 | 42.5 | x | x | x | x
